Shown is part of a subset that was picked to be rich in hits.
RMI-FANCM inh: RMI-FANCM interaction inhibition; Fluorescence polarization, RMI core complex with F-MM2 peptide; hits give low values; FP signal (polarization) at 33 µM; actives 0.58% (n = 70,000); in the data active means FP signal below about 40
Hits are given with their value; . = inactive.

SMILES | RMI-FANCM inh
CCN(CC)c1ccc(C=Nc2sc3c(c2C#N)CCCC3)c(O)c1 | 18
CC(C)N1CCc2c(sc(N)c2C(N)=O)C1 | -30
Cc1c(NS(=O)(=O)c2ccc(S(=O)(=O)c3ccccc3)s2)c(=O)n(-c2ccccc2)n1C | .
N#C/C(=C\c1ccc(-c2cccc(C(F)(F)F)c2)o1)C(N)=S | .
O=c1ccc(-c2ccco2)nn1CCCNS(=O)(=O)c1ccc(F)cc1 | .
Cc1c(C)c2c(c(C)c1O)CCC(C)(CN1CCN(c3cc(N4CCCC4)nc(N4CCCC4)n3)CC1)O2 (stereo unspecified) | .
COC(=O)Cn1c(=NC(=O)c2ccc(Br)s2)sc2cc(F)ccc21 | .
O=C(O)c1ncccc1Br | .
N#C/C(=C/c1ccoc1-c1ccc([N+](=O)[O-])cc1)C(N)=S | 24
Cc1sc(N)c(C(N)=O)c1C | 15
Cn1c(SCc2ccc([N+](=O)[O-])cc2)nc2c(c1=O)SCC2 | .
CCOC(=O)/C=C/C(=O)Nc1sc(C)c(C)c1C(N)=O | .
COc1ccc(NC(=O)Cc2csc(Nc3cccc(Cl)c3)n2)c(OC)c1 | .
COC(=O)Cn1c(=NC(=O)c2ccc(F)cc2)sc2cc(OC)ccc21 | 28
O=C(O)c1nc2nccnc2cc1Br | 17
CCNc1nc(SCc2ccc([N+](=O)[O-])cc2)nc2sc3c(c12)CCC(C)C3 (stereo unspecified) | .
COC(=O)/C(C#N)=C\c1cc([N+](=O)[O-])ccc1N1CCCC1 | .
CCOC(=O)c1c(N=Cc2ccc(N(CC)CC)cc2O)sc2c1CCCC2 | .
CCOc1ccc(OCC(=O)Nc2cc(C)nn2-c2nc3ccccc3s2)cc1 | .
CC/C(C)=C1\SC(N2CCN(c3ccccc3[N+](=O)[O-])CC2)=NC1=O | .
COc1ccc(CC(=O)NCCc2ccc3c(c2)CCCN3C)cc1 | .
O=C(Cc1ccc([N+](=O)[O-])cc1)N/N=C\c1cn(-c2ccccc2)nc1-c1ccccc1 | .
O=C(Nc1ccc(-c2ccc(NC(=O)c3ccccc3)c(C(=O)O)c2)cc1C(=O)O)c1ccccc1 | .
C/C=C/c1ccc(Oc2nnc(-c3ccc(C)cc3)c3ccccc23)c(OC)c1 | .
CCOC(=O)/C(C#N)=C/Nc1cccc(F)c1C#N | .
SMILES | RMI-FANCM inh
C#CCn1c(=NC(=O)CSC(C)=O)sc2cc(Br)ccc21 | .
S=c1[nH]nc(-c2ccncc2)n1/N=C\c1cn(-c2ccccc2)nc1-c1cccs1 | .
Cc1c(C)c2c(c(C)c1O)CCC(C)(C(=O)O)O2 (stereo unspecified) | 1
CC(=O)N1CCc2c(sc(N)c2C(N)=O)C1 | .
COCCn1c(C)cc(O)c(C(c2ccccc2Cl)N2CCN(c3ccccc3F)CC2)c1=O (stereo unspecified) | .
O=[N+]([O-])c1ccc(-c2nn(-c3ccccc3)cc2/C=N/n2c(-c3cccs3)n[nH]c2=S)cc1 | 12
NNC(=S)NCc1ccc(F)cc1 | .
CCN1C(=O)NC2(CCN(S(=O)(=O)c3ccc(OC(F)(F)F)cc3)CC2)C1=O | .
O=C(O)CC(NS(=O)(=O)c1cc(S(=O)(=O)NC(CC(=O)O)c2ccccc2)c2cccc3c2c1NC3=O)c1ccccc1 (stereo unspecified) | .
COC(=O)Cn1c(=NC(=O)c2ccc(OC)cc2)sc2cc(NC(C)=O)ccc21 | .
N#C/C(=C/C1=Cc2ccccc2OC1)c1nc2ccccc2s1 | .
CS(=O)(=O)c1ncc(Br)c(C(=O)O)n1 | .
Cc1c(N=C2NC(=O)/C(=C/c3cccc([N+](=O)[O-])c3)S2)c(=O)n(-c2ccccc2)n1C | .
Cn1c(/C=C(\C#N)c2nc3ccccc3s2)ccc1-c1cccc(Cl)c1 | 15
Cc1ccc(-c2ccc(/C=C(\C#N)c3nc4ccccc4s3)o2)c([N+](=O)[O-])c1 | .
CCCCCC(=O)O[C@]1(C(C)=O)CCC2C3CCC4=CC(=O)CC[C@]4(C)C3CC[C@@]21C (stereo partly specified) | .
COc1ccc2nc(-c3ccc(F)c(NC(=O)Nc4ccccc4C)c3)cn2n1 | .
COC(=O)c1ccccc1NS(=O)(=O)c1cc(S(=O)(=O)Nc2ccccc2C(=O)OC)c2cccc3c2c1NC3=O | 30
Cc1c(Cl)cccc1N=Cc1ccc(N(C)C)cc1 | .
CCCC(=O)c1cc2cc(Br)ccc2oc1=O | .
CCOC(=O)COc1coc(CN2CCN(c3ccccc3)CC2)cc1=O | .
CSc1ccccc1C(=O)Nc1sc2c(c1C(N)=O)CCN(C(C)C)C2 | .
CCNc1nc(SCc2ccc([N+](=O)[O-])cc2)nc2sc3c(c12)CCN(C)C3 | -31
Cc1sc(N)c(C(=O)c2cccc(C(F)(F)F)c2)c1C | .
N#Cc1c(N=Cc2cc(Br)cc(Br)c2O)sc2c1CCCC2 | .
O=S(=O)(NC1CCCC1)c1cccc2cnccc12 | .
Cc1c(C)c2c(c(C)c1O)CC[C@@](C)(CCC[C@H](C)CCC[C@H](C)CCCC(C)C)O2 | .
CC[C@@H](C(=O)[C@@H](C)[C@@H](O)[C@H](C)CCc1ccc(C)c(O)c1C(=O)O)[C@H]1O[C@](CC)([C@H]2CC[C@](O)(CC)[C@H](C)O2)C[C@@H]1C | .
COC(=O)c1ccccc1NS(=O)(=O)c1cccc2cccnc12 | .

Screens from PubChem BioAssay.
